Results as given in the supplement of paper PMC8728848.
Many of the other results were omitted from the sample, so the strongest signals are more common in it than they were.

Tests used:
Experiment in all cases: glycan array binding signal (z-score within array); higher = stronger binding
Details in all cases: glycan notation: IUPAC condensed, linker removed
Fuc(a1-2)Gal(b1-4)GlcNAc = target: Fuc(a1-2)Gal(b1-4)GlcNAc
Method in brief: (§1)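 Arrays were curated from the Consortium for Functional Glycomics database, 3228 in total, and kept only where the protein sequence was available. Binding is expressed as a within-array Z-score. This score was averaged across arrays of the same protein sequence at different concentrations or buffers and across linkers, and negative values can be read as non-binding.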

[1] = target: Fuc(a1-2)Gal(b1-4)GlcNAc(b1-2)Man(a1-3)[Fuc(a1-2)Gal(b1-4)GlcNAc(b1-2)Man(a1-6)]Man(b1-4)GlcNAc(b1-4)[Fuc(a1-6)]GlcNAc
Method in brief: as §1

[2] = target: Fuc(a1-2)Gal(b1-4)GlcNAc(b1-3)Gal(b1-4)GlcNAc
Method in brief: as §1

Fuc(a1-2)[Gal(a1-3)]Gal = target: Fuc(a1-2)[Gal(a1-3)]Gal
Method in brief: as §1

[3] = target: Fuc(a1-2)[GalNAc(a1-3)]Gal(b1-4)GlcNAc(b1-6)GalNAc
Method in brief: as §1

[4] = target: Fuc(a1-2)[GalNAc(a1-3)]Gal(b1-4)[Fuc(a1-3)]GlcNAc
Method in brief: as §1

[5] = target: Fuc(a1-3)[GalNAc(b1-4)]GlcNAc
Method in brief: as §1

[6] = target: Gal(a1-3)Gal(b1-3)GlcNAc(b1-3)GalNAc
Method in brief: as §1

[7] = target: Gal(a1-3)Gal(b1-3)GlcNAc(b1-6)GalNAc
Method in brief: as §1

[8] = target: Gal(a1-3)Gal(b1-4)GlcNAc(b1-2)Man(a1-3)[Gal(a1-3)Gal(b1-4)GlcNAc(b1-2)Man(a1-6)]Man(b1-4)GlcNAc(b1-4)GlcNAc
Method in brief: as §1

[9] = target: Gal(a1-4)Gal(b1-4)GlcNAc(b1-3)Gal(b1-4)Glc
Method in brief: as §1

Gal(b1-3)Gal(b1-4)GlcNAc = target: Gal(b1-3)Gal(b1-4)GlcNAc
Method in brief: as §1

[10] = target: Gal(b1-3)GalNAc(b1-4)Gal(b1-4)Glc
Method in brief: as §1

[11] = target: Gal(b1-3)GlcNAc(b1-2)Man(a1-3)[GlcNAc(b1-4)][Gal(b1-3)GlcNAc(b1-2)Man(a1-6)]Man(b1-4)GlcNAc(b1-4)GlcNAc
Method in brief: as §1

[12] = target: Gal(b1-3)GlcNAc(b1-6)Gal(b1-4)GlcNAc
Method in brief: as §1

[13] = target: Gal(b1-3)[Fuc(a1-4)]GlcNAc(b1-3)Gal(b1-4)[Fuc(a1-3)]GlcNAc
Method in brief: as §1

[14] = target: Gal(b1-4)GalNAc(b1-3)[Fuc(a1-2)]Gal(b1-4)GlcNAc
Method in brief: as §1

[15] = target: Gal(b1-4)GlcNAc(b1-2)Man(a1-3)[Gal(b1-4)GlcNAc(b1-2)Man(a1-6)]Man(b1-4)GlcNAc(b1-4)[Fuc(a1-6)]GlcNAc
Method in brief: as §1

[16] = target: Gal(b1-4)GlcNAc(b1-3)Gal(b1-3)GlcNAc
Method in brief: as §1

[17] = target: Gal(b1-4)GlcNAc(b1-3)Gal(b1-4)GlcNAc(b1-2)Man(a1-3)[Gal(b1-4)GlcNAc(b1-3)Gal(b1-4)GlcNAc(b1-2)Man(a1-6)]Man(b1-4)GlcNAc(b1-4)GlcNAc
Method in brief: as §1

[18] = target: Gal(b1-4)GlcNAc(b1-3)Gal(b1-4)GlcNAc(b1-3)Gal(b1-4)GlcNAc(b1-2)Man(a1-3)[Gal(b1-4)GlcNAc(b1-3)Gal(b1-4)GlcNAc(b1-3)Gal(b1-4)GlcNAc(b1-2)Man(a1-6)]Man(b1-4)GlcNAc(b1-4)GlcNAc
Method in brief: as §1

[19] = target: Gal(b1-4)GlcNAc(b1-3)Gal(b1-4)GlcNAc(b1-3)GalNAc
Method in brief: as §1

[20] = target: Gal(b1-4)GlcNAc(b1-3)Gal(b1-4)GlcNAc(b1-3)[Gal(b1-4)GlcNAc(b1-3)Gal(b1-4)GlcNAc(b1-6)]GalNAc
Method in brief: as §1

[21] = target: Gal(b1-4)GlcNAc(b1-3)Gal(b1-4)GlcNAc(b1-6)[Gal(b1-3)]GalNAc
Method in brief: as §1

Gal4S(b1-4)GlcNAc = target: Gal4S(b1-4)GlcNAc
Method in brief: as §1

Gal6P(b1-4)GlcNAc = target: Gal6P(b1-4)GlcNAc
Method in brief: as §1

GalNAc(b1-3)GalNAc = target: GalNAc(b1-3)GalNAc
Method in brief: as §1

GalNAc(b1-6)GalNAc = target: GalNAc(b1-6)GalNAc
Method in brief: as §1

[22] = target: GlcNAc(b1-2)[GlcNAc(b1-4)]Man(a1-3)[GlcNAc(b1-4)][GlcNAc(b1-2)[GlcNAc(b1-6)]Man(a1-6)]Man(b1-4)GlcNAc(b1-4)[Fuc(a1-6)]GlcNAc
Method in brief: as §1

[23] = target: GlcNAc(b1-2)[GlcNAc(b1-6)]Man(a1-6)[GlcNAc(b1-2)Man(a1-3)]Man(b1-4)GlcNAc(b1-4)GlcNAc
Method in brief: as §1

[24] = target: GlcNAc(b1-3)Gal(b1-4)GlcNAc(b1-3)Gal(b1-4)GlcNAc(b1-3)Gal(b1-4)GlcNAc(b1-3)Gal(b1-4)GlcNAc(b1-2)Man(a1-3)[GlcNAc(b1-3)Gal(b1-4)GlcNAc(b1-3)Gal(b1-4)GlcNAc(b1-3)Gal(b1-4)GlcNAc(b1-3)Gal(b1-4)GlcNAc(b1-2)Man(a1-6)]Man(b1-4)GlcNAc(b1-4)[Fuc(a1-6)]GlcNAc
Method in brief: as §1

[25] = target: GlcNAc(b1-4)Gal(b1-4)GlcNAc
Method in brief: as §1

[26] = target: GlcNAc(b1-4)GlcNAc(b1-4)GlcNAc(b1-4)GlcNAc(b1-4)GlcNAc
Method in brief: as §1

[27] = target: GlcNAc6S(b1-3)Gal(b1-4)GlcNAc
Method in brief: as §1

[28] = target: Man(a1-2)Man(a1-3)[Man(a1-2)Man(a1-6)]Man(a1-6)[Man(a1-2)Man(a1-2)Man(a1-3)]Man
Method in brief: as §1

[29] = target: Man(a1-3)[Man(a1-6)]Man(a1-6)[Man(a1-2)Man(a1-3)]Man(b1-4)GlcNAc(b1-4)GlcNAc
Method in brief: as §1

[30] = target: Neu5Ac(a2-3)Gal(b1-3)GalNAc6S
Method in brief: as §1

[31] = target: Neu5Ac(a2-3)Gal(b1-3)GlcNAc(b1-2)Man(a1-3)[GlcNAc(b1-4)][Neu5Ac(a2-3)Gal(b1-3)GlcNAc(b1-2)Man(a1-6)]Man(b1-4)GlcNAc(b1-4)GlcNAc
Method in brief: as §1

[32] = target: Neu5Ac(a2-3)Gal(b1-3)[Neu5Ac(a2-6)]GlcNAc(b1-3)[Fuc(a1-3)[Gal(b1-4)]GlcNAc(b1-6)]Gal(b1-4)Glc
Method in brief: as §1

[33] = target: Neu5Ac(a2-3)Gal(b1-4)GlcNAc(b1-2)[Neu5Ac(a2-3)Gal(b1-4)GlcNAc(b1-2)]Man(a1-6)[Neu5Ac(a2-3)Gal(b1-4)GlcNAc(b1-2)Man(a1-3)][GlcNAc(b1-4)]Man(b1-4)GlcNAc(b1-4)GlcNAc
Method in brief: as §1

[34] = target: Neu5Ac(a2-3)Gal(b1-4)GlcNAc(b1-2)[Neu5Ac(a2-3)Gal(b1-4)GlcNAc(b1-6)]Man(a1-6)[Neu5Ac(a2-3)Gal(b1-4)GlcNAc(b1-2)Man(a1-3)]Man(b1-4)GlcNAc(b1-4)GlcNAc
Method in brief: as §1

[35] = target: Neu5Ac(a2-3)Gal(b1-4)GlcNAc(b1-3)Gal(b1-4)GlcNAc
Method in brief: as §1

[36] = target: Neu5Ac(a2-3)Gal(b1-4)GlcNAc(b1-3)Gal(b1-4)GlcNAc(b1-2)Man(a1-3)[Neu5Ac(a2-3)Gal(b1-4)GlcNAc(b1-3)Gal(b1-4)GlcNAc(b1-2)Man(a1-6)]Man(b1-4)GlcNAc(b1-4)GlcNAc
Method in brief: as §1

[37] = target: Neu5Ac(a2-3)Gal(b1-4)GlcNAc(b1-3)Gal(b1-4)GlcNAc(b1-3)Gal(b1-4)GlcNAc(b1-2)Man(a1-3)[Neu5Ac(a2-3)Gal(b1-4)GlcNAc(b1-3)Gal(b1-4)GlcNAc(b1-3)Gal(b1-4)GlcNAc(b1-2)Man(a1-6)]GalNAc
Method in brief: as §1

[38] = target: Neu5Ac(a2-3)Gal6S(b1-4)[Fuc(a1-3)]GlcNAc
Method in brief: as §1

[39] = target: Neu5Ac(a2-3)[GalNAc(b1-4)]Gal(b1-4)GlcNAc(b1-3)GalNAc
Method in brief: as §1

[40] = target: Neu5Ac(a2-6)Gal(b1-4)GlcNAc(b1-2)Man(a1-3)Man(b1-4)GlcNAc(b1-4)GlcNAc
Method in brief: as §1

[41] = target: Neu5Ac(a2-6)Gal(b1-4)GlcNAc(b1-3)Gal(b1-4)GlcNAc(b1-3)Gal(b1-4)GlcNAc(b1-2)Man(a1-3)[Neu5Ac(a2-6)Gal(b1-4)GlcNAc(b1-3)Gal(b1-4)GlcNAc(b1-3)Gal(b1-4)GlcNAc(b1-2)Man(a1-6)]GalNAc
Method in brief: as §1

[42] = target: Neu5Ac(a2-6)Gal(b1-4)GlcNAc(b1-3)Gal(b1-4)GlcNAc(b1-3)[Neu5Ac(a2-6)Gal(b1-4)GlcNAc(b1-3)Gal(b1-4)GlcNAc(b1-6)]GalNAc
Method in brief: as §1

[43] = target: Neu5Ac(a2-8)Neu5Ac(a2-3)Gal(b1-4)Glc
Method in brief: as §1

B1: CBM13 2a (Mycobacterium tuberculosum), P64849 (protein)
chain: DGPVQLKSRLGDVCLDAPSGSWFSPLVINPCNGTDFQRWNLTDDRQVESVAFPGECVNIGNALWARLQPCVNWISQHWTVQPDGLVKSDLDACLTVLGGPDPGTWVSTRWCDPNAPDQQWDSVPLEHHHHHH
With B1 the “glycan array binding signal (z-score)” value (Fuc(a1-2)Gal(b1-4)GlcNAc) was -0.294, the “glycan array binding signal (z-score)” value [1] was 0.023 and the “glycan array binding signal (z-score)” value [2] was -0.362. For the same binder, the “glycan array binding signal (z-score)” value (Fuc(a1-2)[Gal(a1-3)]Gal) was -0.26, the “glycan array binding signal (z-score)” value [3] was -0.303 and the “glycan array binding signal (z-score)” value [4] was 0.434. The “glycan array binding signal (z-score)” value [5] was -0.31, the “glycan array binding signal (z-score)” value [6] was -0.132 and the “glycan array binding signal (z-score)” value [7] was -0.286. For the same binder, the “glycan array binding signal (z-score)” value [8] was -0.178, the “glycan array binding signal (z-score)” value [9] was -0.267 and the “glycan array binding signal (z-score)” value (Gal(b1-3)Gal(b1-4)GlcNAc) was -0.121. The “glycan array binding signal (z-score)” value [10] was -0.32, the “glycan array binding signal (z-score)” value [11] was -0.203 and the “glycan array binding signal (z-score)” value [12] was -0.345. For the same binder, the “glycan array binding signal (z-score)” value [13] was -0.184, the “glycan array binding signal (z-score)” value [14] was -0.335 and the “glycan array binding signal (z-score)” value [15] was 0.207. The “glycan array binding signal (z-score)” value [16] was -0.187, the “glycan array binding signal (z-score)” value [17] was 3.82 and the “glycan array binding signal (z-score)” value [18] was 3.22. For the same binder, the “glycan array binding signal (z-score)” value [19] was 6.08, the “glycan array binding signal (z-score)” value [20] was 4.69 and the “glycan array binding signal (z-score)” value [21] was 5.73. For the same binder, the “glycan array binding signal (z-score)” value (Gal4S(b1-4)GlcNAc) was -0.154, the “glycan array binding signal (z-score)” value (Gal6P(b1-4)GlcNAc) was -0.708 and the “glycan array binding signal (z-score)” value (GalNAc(b1-3)GalNAc) was -0.167. The “glycan array binding signal (z-score)” value (GalNAc(b1-6)GalNAc) was -0.3, the “glycan array binding signal (z-score)” value [22] was -0.406 and the “glycan array binding signal (z-score)” value [23] was 0.094. The “glycan array binding signal (z-score)” value [24] was -0.169, the “glycan array binding signal (z-score)” value [25] was -0.553 and the “glycan array binding signal (z-score)” value [26] was -0.213. For the same binder, the “glycan array binding signal (z-score)” value [27] was -0.288, the “glycan array binding signal (z-score)” value [28] was -0.338 and the “glycan array binding signal (z-score)” value [29] was 6.51. The “glycan array binding signal (z-score)” value [30] was -0.262, the “glycan array binding signal (z-score)” value [31] was -0.103 and the “glycan array binding signal (z-score)” value [32] was -0.258. For the same binder, the “glycan array binding signal (z-score)” value [33] was -0.048, the “glycan array binding signal (z-score)” value [34] was -0.017 and the “glycan array binding signal (z-score)” value [35] was -0.249. For the same binder, the “glycan array binding signal (z-score)” value [36] was 7.02, the “glycan array binding signal (z-score)” value [37] was 9.05 and the “glycan array binding signal (z-score)” value [38] was -0.271. For the same binder, the “glycan array binding signal (z-score)” value [39] was 4.49, the “glycan array binding signal (z-score)” value [40] was -0.031 and the “glycan array binding signal (z-score)” value [41] was 4.67. For the same binder, the “glycan array binding signal (z-score)” value [42] was 8.64 and the “glycan array binding signal (z-score)” value [43] was -0.117.
